SMILES strings stand for the structures. Results filed as inconclusive are left out. Entries that show only a call come without a potency. Active and inactive are the calls of the source. Calls come from the whole dose curve; as a rule, active = well fitted inhibition curve with a large enough effect; inconclusive = small, poorly fitted or top-dose-only effect, or effect the other way; inactive = flat fitted curve, though single readings scatter.
Potency is the fitted concentration of half-maximal effect.

The target in the experiment is D(1A) dopamine receptor (Homo sapiens) (UniProt P21728). Briefly: HTS Assay for Allosteric Agonists of the Human D1 Dopamine Receptor: Primary Screen for Antagonists (AID 488983). Note: nearly all actives have a fitted effect of over 65% in size. Conditions: D1 receptor cell assay, antagonist mode, qHTS titration; series mostly up to 41.8 µM. The source says: Dopamine receptors (DARs) are involved in the etiology and/or therapy of a number of neuropsychiatric and endocrine disorders. For instance, all receptor-based antiparkinsonian drugs work via stimulating the […] DAR subtype whereas all FDA-approved antipsychotic agents are antagonists of this receptor. […] There are three different types of allosteric modulators that we are seeking, two of which will stimulate or augment receptor signaling, allosteric agonists and potentiators, while the third, allosteric antagonists, will attenuate receptor signaling. The present primary screening assay measures compound agonism by tracking calcium flux in a […], inducible Hek293 Trex D1 cell line.
Chain of D(1A) dopamine receptor (Homo sapiens) (P21728 whole entry, looked up): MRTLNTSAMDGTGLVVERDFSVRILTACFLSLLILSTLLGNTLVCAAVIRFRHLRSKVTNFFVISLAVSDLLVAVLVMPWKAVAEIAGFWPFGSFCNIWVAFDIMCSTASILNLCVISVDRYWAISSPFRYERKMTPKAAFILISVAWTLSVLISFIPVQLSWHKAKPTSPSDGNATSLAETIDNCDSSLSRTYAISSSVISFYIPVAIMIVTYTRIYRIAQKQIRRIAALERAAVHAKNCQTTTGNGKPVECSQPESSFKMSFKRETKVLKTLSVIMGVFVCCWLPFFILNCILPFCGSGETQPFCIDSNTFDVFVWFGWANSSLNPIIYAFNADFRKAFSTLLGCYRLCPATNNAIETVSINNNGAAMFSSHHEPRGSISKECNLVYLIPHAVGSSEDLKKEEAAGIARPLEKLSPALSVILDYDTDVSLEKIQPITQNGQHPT
Freshly passaged cells are plated in 1536 well black, clear bottom plates at a density of 4000 cells/well in 3 ul of complete media containing 1x tetracycline inducer. After an overnight incubation at 30 C in 5% CO2, cells are loaded with 2 ul of the no wash Calcium Assay Kit (ABD Bioquest) and incubated at room temperature for 30 to 90 minutes. A 10 cycle (1 second/cycle) baseline measurement is taken and then the FDSS online 1536 pintool delivers 23 nl of compound library (as well as dopamine controls) to the plate. The plate is measured for kinetically at 1 cycle/sec for 180 seconds and is considered to be the agonist portion of the assay (eg, compounds which activate a positive calcium response during this portion are flagged as potential agonists). Following the 180 second read, 1 ul of an EC80 of dopamine is delivered by an onboard pipette head. Measurements are taken kinetically for an additional 180 seconds.
For `CC1=NN=C(c2ccc(N)cc2)c2cc3c(cc2C1)OCO3`, the Potency entry was “inactive”. To `COc1ccc2c(c[n+](C)c3c4cc5c(cc4ccc23)OCO5)c1OC` belongs “inactive”; to `C[C@]12CCC3C(CC[C@H]4C[C@H](O)CC[C@]34C)C1CC[C@@H]2C(=O)CO` (stereo not given in full), “inactive”. To `NC1CCc2cc(O)c(O)cc2C1` (stereo not given) belongs 0.0891 µM (active); to `CNCCc1ccc(O)c(O)c1`, 0.251 µM (active); to `NC(CCP(=O)(O)O)C(=O)O` (stereo not given), “inactive”. Turning to `NCCc1c[nH]c2ccc(O)cc12`, the Potency result was “inactive”. On to `CC(Cc1ccc(O)cc1)NCC(O)c1cc(O)cc(O)c1` (stereo not given), for which the Potency result is “inactive”. In the case of `O=C(Cc1ccc(Cl)c(Cl)c1)N1CCCCC1CN1CCCC1` (stereo not given), the Potency entry was “inactive”.

`NC(CP(=O)(O)O)C(=O)O` (stereo not given): the Potency result was “inactive”. In the case of `O=C(O)[C@@H]1CCN1`, the Potency result was “inactive”.

Take `O=C(O)CC[N+](=O)[O-]`: the Potency result is “inactive”. Consider `NC(=NCCC[C@H](N)C(=O)O)N[N+](=O)[O-]`, for which the Potency result is “inactive”. Turning to `C#CCOC(=O)C1=CCCN(C)C1`, the Potency result is “inactive”. Under `CC(=O)[C@H]1CCC2C3CC[C@H]4C[C@H](O)CC[C@]4(C)C3CC[C@@]21C` (stereo not given in full) stands “inactive”; under `CN1C2CCC1CC(OC(=O)c1cc(Cl)cc(Cl)c1)C2` (stereo not given), “inactive”. For `Cc1c(C(=O)c2cccc3ccccc23)c2cccc3c2n1[C@H](CN1CCOCC1)CO3`, the Potency entry is “inactive”.

`c1ccc(C2(c3ccccc3)CC2C2=NCCN2)cc1` (stereo not given): the Potency entry is “inactive”. For the molecule `NC(=O)CN1CC(O)CC1=O` (stereo not given), the Potency entry is “inactive”.

As for `C[N+]1(C)C2CCC1CC(OC(=O)C(CO)c1ccccc1)C2` (stereo not given), the Potency result was “inactive”. For the molecule `NCc1cc(=O)[nH]o1`, the Potency result is “inactive”. On to `C[C@@H]1O[C@H](C[N+](C)(C)C)C[C@H]1O`, for which the Potency result was “inactive”. On to `COc1cc(C(O)CN)ccc1O` (stereo not given), for which the Potency entry was “inactive”. Under `CC[C@@]1(O)C(=O)OCc2c1cc1n(c2=O)Cc2cc3ccccc3nc2-1` stands “inactive”; under `C[C@]12N[C@H](Cc3ccccc31)c1ccccc12`, “inactive”.

For the molecule `Oc1ccc2c3c1O[C@H]1c4[nH]c5c(c4C[C@@]4(O)[C@@H](C2)N(CC2CC2)CC[C@]314)C[C@@]1(O)[C@H]2Cc3ccc(O)c4c3[C@@]1(CCN2CC1CC1)[C@H]5O4`, the Potency entry is “inactive”.

On to `Cc1nccc2c1[nH]c1ccccc12`, for which the Potency entry is “inactive”. Take `CC(C)NC(C)Cc1ccc(I)cc1` (stereo not given): the Potency entry was “inactive”. Under `C[C@@H](N)Cc1cnc[nH]1` stands “inactive”. As for `O=C1CCCN1CC#CCN1CCCC1`, the Potency entry is “inactive”. In the case of `COC(=O)[C@@H](N)CCCN=C(N)N[N+](=O)[O-]`, the Potency entry is “inactive”. As to `O=C(N[C@H]1CN2CCC1CC2)c1ccc(Cl)cc1`, the Potency entry was “inactive”. Turning to `CS(=N)(=O)CC[C@H](N)C(=O)O` (stereo not given in full), the Potency entry was “inactive”. To `CCCN1CCO[C@@H]2c3cc(O)ccc3OC[C@H]21` belongs “inactive”. Regarding `S=C(NC1CCCCC1)N1CCC(c2cnc[nH]2)CC1`, the Potency entry is “inactive”. As to `CNCCc1c[nH]c2ccc(O)cc12`, the Potency result was “inactive”.

Turning to `CC[C@@H](C(N)=O)N1CCCC1=O`, the Potency entry was “inactive”. Regarding `CCCCc1ccc(C(=O)O)nc1`, the Potency result is “inactive”. To `CCCN1CCC[C@H](c2cccc(O)c2)C1` belongs “inactive”; to `CC(=O)NCCc1c[nH]c2ccccc12`, “inactive”.

Source of the values: PubChem BioAssay (NCATS).
